# In the OligoGym collection:
# Target: ZBTB9
# Assay: pooled miR-30 sensor sort-seq; sequence = guide strand
# Conditions: shRNA
# Further: reference of the scale not given here.
row,Sequence,sensor-assay potency score (higher = more potent)
1,TAACACTGCTTTATGAGCCCTA,-0.401
2,TCGGCTTCAATGACACTCGGTA,-0.397
3,TTTAAGTAACTGCAAGTCCCAC,-0.539
4,TTAAGCTGTAAATCAAATGTAT,-0.457
5,TAATTCTCTAAGAATTTCTGAG,-0.361
6,TAAATAATTGAAAATCTGGTTT,-0.887
7,TGAGCACTGATCTACTACCTGC,-0.24
8,TAAAACATTTACCACTGTCTTT,-1.1
9,TTTTGCTCTAACTCTTCTCTCA,-0.273
10,TTGAGTTTCCACATCTGCCAGG,-0.504
11,TTAATGTAGAAGATTTTGGGGG,-0.261
12,TTTCTGAGCACTGATCTACTAC,-0.637

# Target: ZC3H13
# Assay: as above
# Conditions: shRNA
row,Sequence,sensor-assay potency score (higher = more potent)
1,TTGATCTAACCACTTCTGGTGA,-0.291
2,TATTCCAACATCATCCTCTTTC,0.216
3,TTGAACTCTCTTTCCTTTCTGG,0.745
4,TTGGATTCCTATCTTCTCGGAT,0.12
5,TTCTCGGATCTCTTCTCGCTTT,-0.478
6,TTTTGATCTAACCACTTCTGGT,-0.785
7,TTGAGGTCGTACAACTTGGCTC,-0.282
8,TTGTTCTTCATTCTTTCTCTAA,-0.618
9,TAGACTTTCTTAGAGAAGGTGA,0.611
10,TTTCAGGATAGCTACTTCGAGT,-1.23
11,TTCATTTCTATAGCGCTTCTTT,-0.352
12,TATAATTGCTGCTATAACCTTT,-0.316

# Target: ZDHHC14
# Assay: as above
# Conditions: shRNA
row,Sequence,sensor-assay potency score (higher = more potent)
1,TTACAGAAGAACTTGTTTCTTC,0.472
2,TTGGTCGCACATGTCACTCTGT,0.506
3,TAGTAGCATAACACATAAGTGC,-0.719
4,TTACCTCTTTTATTTGACCAGG,-0.803
5,TTAGGAATCCTGTTTGCTGTGA,0.039
6,TTGCAGTCTGGCCACAAGCGTC,-1.44
7,TTTGCGATATCTATTTGCCTTT,-0.604
8,TTTGTTGTCTGGTTGGAGCTGA,0.539
9,TTGGAGCTGATCAAGTAGGTGT,0.206
10,TTGATGATGACTTCTTTGGTTC,-0.541

# Target: ZDHHC20
# Assay: as above
# Conditions: shRNA
row,Sequence,sensor-assay potency score (higher = more potent)
1,TTCTTCAGCTCCATTCTCCAGC,-0.419
2,TTCAGCTCCATTCTCCAGCCAC,-0.374
3,TTGTAACAGAAGCTTGTTCTGG,-0.283
4,TCTTGTTGTCTTTCTTGGCTGA,0.533
5,TTGTTGTTCTATTTTTTCCAAC,-1.28
